Measurements published in PubChem BioAssay (NCI).
Compounds without any hit were thinned out: in the full panel of roughly 79,000, 15% have a hit. A number with no mark means an inactive call. Activity calls are given as the source filed them. Rule as the data show it: active = growth inhibition above about 70%; inactive = the rest.

What was measured:
[1] = NCI Yeast Anticancer Drug Screen. Data for the rad52 strain (AID 147);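 also: 0% = growth of vehicle-treated control cultures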; conditions: S. cerevisiae rad52 mutant growth inhibition, stronger effect = higher value
In short: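 Vehicle-treated cultures served as the reference for growth inhibition of compound-exposed yeast bearing a DNA repair mutation.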

[2] = NCI Yeast Anticancer Drug Screen. Data for the wt1 strain (AID 149);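 also: 0% = growth of vehicle-treated wt1 cultures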; conditions: S. cerevisiae wt1 strain (SPY 50644) growth inhibition, stronger effect = higher value
In short: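 Growth inhibition read against vehicle controls after compound exposure of the wt1 yeast strain.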

[3] = NCI Yeast Anticancer Drug Screen. Data for the rad50EPP+ strain (AID 151);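 also: 0% = growth of vehicle-treated control cultures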; conditions: S. cerevisiae rad50 mutant strain, stronger effect = higher value
In short: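 In this screen, rad50EPP+ yeast were exposed to compounds. Growth inhibition was scored against vehicle-treated controls.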

[4] = NCI Yeast Anticancer Drug Screen. Data for the mgt1 strain (AID 153); conditions: S. cerevisiae mgt1 mutant growth inhibition, stronger effect = higher value
In short: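 mgt1 strain exposed; growth vs vehicle control recorded as inhibition.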

[5] = NCI Yeast Anticancer Drug Screen. Data for the rad50 strain (AID 155);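 also: 0% = growth of vehicle-only cultures of the same strain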; conditions: S. cerevisiae rad50 strain growth inhibition, stronger effect = higher value
In short: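 Readout: growth inhibition relative to vehicle-treated cultures. Compound exposure was carried out in a genetically defined yeast strain deficient in DNA damage repair.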

[6] = NCI Yeast Anticancer Drug Screen. Data for the mec2-1 strain (AID 157); conditions: S. cerevisiae mec2-1 strain, stronger effect = higher value
In short: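 Vehicle-treated cultures served as reference for growth inhibition of compound-exposed mec2-1 yeast.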

[7] = NCI Yeast Anticancer Drug Screen. Data for the rad14 strain (AID 159);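 also: 0% = growth of vehicle-treated control cultures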; conditions: S. cerevisiae rad14 strain growth inhibition, stronger effect = higher value
In short: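 Growth inhibition vs vehicle controls; genetically altered yeast strain (DNA damage repair defect) treated with test compounds.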

[8] = NCI Yeast Anticancer Drug Screen. Data for the sgs1 mgt1 strain (AID 161);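 also: 0% = growth of cultures given vehicle only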; conditions: S. cerevisiae sgs1 mgt1 strain, stronger effect = higher value
In short: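 Inhibition of yeast growth, normalised to vehicle-treated controls, is reported for a strain bearing genetic alterations in DNA damage repair.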

[9] = NCI Yeast Anticancer Drug Screen. Data for the CLN2oe strain (AID 163);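 also: 0% = growth of vehicle-only control cultures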; conditions: S. cerevisiae CLN2oe strain, stronger effect = higher value
In short: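 Inhibition relative to vehicle-treated yeast is reported. Cells: strain with genetic alteration in cell-cycle control, grown with compound.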

[10] = NCI Yeast Anticancer Drug Screen. Data for the cln2 rad14 strain (AID 165);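 also: 0% = growth equal to vehicle treated cultures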; conditions: S. cerevisiae cln2 rad14 strain, stronger effect = higher value
In short: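 Each compound was tested on cln2 rad14 yeast. Inhibition of growth was calculated against vehicle-exposed controls.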

[11] = NCI Yeast Anticancer Drug Screen. Data for the bub3 strain (AID 167); conditions: S. cerevisiae bub3 mutant strain, stronger effect = higher value
In short: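 Readout: yeast growth inhibition, expressed relative to vehicle-only wells. The test organism is a mutant strain from a panel with lesions in DNA repair or checkpoint genes.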

[12] = NCI Yeast Anticancer Drug Screen. Data for the wt2 strain (AID 169);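 also: 0% = growth of vehicle-treated yeast cultures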; conditions: S. cerevisiae wt2 strain growth inhibition, stronger effect = higher value
In short: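 Inhibition of yeast growth was determined after compound treatment, normalised to controls receiving only vehicle.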

[13] = NCI Yeast Anticancer Drug Screen. Data for the mlh1 strain (AID 171);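 also: 0% = growth of vehicle-treated control cultures of the same strain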; conditions: S. cerevisiae mlh1 strain growth inhibition, stronger effect = higher value
In short: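 Vehicle-normalised growth inhibition of a repair- or checkpoint-altered yeast strain following compound treatment.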

[14] = NCI Yeast Anticancer Drug Screen. Data for the sgs1 strain (AID 173);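 also: 0% = growth of vehicle-only control cultures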; conditions: S. cerevisiae sgs1 mutant, stronger effect = higher value
In short: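 Screen format: yeast with repair or checkpoint alterations, compound exposure, growth read relative to vehicle.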

[15] = NCI Yeast Anticancer Drug Screen. Data for the mlh1 rad18 strain (AID 175); conditions: S. cerevisiae mlh1 rad18 strain growth inhibition, stronger effect = higher value
In short: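 Vehicle-treated cultures served as the reference for growth inhibition in a yeast strain carrying DNA damage repair alterations exposed to each compound.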

[16] = NCI Yeast Anticancer Drug Screen. Data for the rad18 strain (AID 177); conditions: S. cerevisiae rad18 mutant growth inhibition, stronger effect = higher value
In short: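 Test articles were incubated with altered yeast defective in DNA damage repair. Results are given as inhibition of growth versus vehicle.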

[17] = at 5.0 µM (retest, dose inferred, filed as 0.5)
[18] = at 50.0 µM (retest, dose inferred, filed as 5.0)

SMILES: Cc1cc(C)c2[s+]snc2c1
- growth inhibition ([1]; at 1.2 µM): 12%
- growth inhibition ([1]; at 3.7 µM): 7%
- growth inhibition ([1]; at 11.0 µM): 16%
- growth inhibition ([1]; at 33.0 µM): 29%
- growth inhibition ([1]; at 100.0 µM): 54%
- growth inhibition ([2]; at 1.2 µM): -36%
- growth inhibition ([2]; at 3.7 µM): 1%
- growth inhibition ([2]; at 11.0 µM): 1%
- growth inhibition ([2]; at 33.0 µM): 9%
- growth inhibition ([2]; at 100.0 µM): 26%
- growth inhibition ([3]; at 1.2 µM): 1%
- growth inhibition ([3]; at 3.7 µM): 5%
- growth inhibition ([3]; at 11.0 µM): 5%
- growth inhibition ([3]; at 33.0 µM): 20%
- growth inhibition ([3]; at 100.0 µM): 80% (active)
- growth inhibition ([4]; at 1.2 µM): 1%
- growth inhibition ([4]; at 3.7 µM): 3%
- growth inhibition ([4]; at 11.0 µM): 6%
- growth inhibition ([4]; at 33.0 µM): 12%
- growth inhibition ([4]; at 100.0 µM): 23%
- growth inhibition ([5]; at 1.2 µM): 0%
- growth inhibition ([5]; at 3.7 µM): 1%
- growth inhibition [5, 17]: -5%
- growth inhibition ([5]; at 11.0 µM): 3%
- growth inhibition ([5]; at 33.0 µM): 9%
- growth inhibition [5, 18]: 23%
- growth inhibition ([5]; at 50.0 µM): 50.5%
- growth inhibition ([5]; at 100.0 µM): 20%
- growth inhibition ([6]; at 1.2 µM): -3%
- growth inhibition ([6]; at 3.7 µM): -5%
- growth inhibition [6, 17]: -6%
- growth inhibition ([6]; at 11.0 µM): -3%
- growth inhibition ([6]; at 33.0 µM): 10%
- growth inhibition [6, 18]: 68%
- growth inhibition ([6]; at 50.0 µM): 50.2%
- growth inhibition ([6]; at 100.0 µM): 29%
- growth inhibition ([7]; at 1.2 µM): 2%
- growth inhibition ([7]; at 3.7 µM): 4%
- growth inhibition ([7]; at 11.0 µM): 5%
- growth inhibition ([7]; at 33.0 µM): 9%
- growth inhibition ([7]; at 100.0 µM): 21%
- growth inhibition [8, 17]: -1%
- growth inhibition [8, 18]: 31%
- growth inhibition ([8]; at 50.0 µM): 79% (active)
- growth inhibition ([9]; at 1.2 µM): -7%
- growth inhibition ([9]; at 3.7 µM): -7%
- growth inhibition ([9]; at 11.0 µM): -4%
- growth inhibition ([9]; at 33.0 µM): -1%
- growth inhibition ([9]; at 100.0 µM): 17%
- growth inhibition [10, 17]: -19%
- growth inhibition [10, 18]: 19%
- growth inhibition ([10]; at 50.0 µM): 33.1%
- growth inhibition ([11]; at 1.2 µM): -4%
- growth inhibition ([11]; at 3.7 µM): -4%
- growth inhibition [11, 17]: -5%
- growth inhibition ([11]; at 11.0 µM): -5%
- growth inhibition ([11]; at 33.0 µM): 1%
- growth inhibition [11, 18]: 61%
- growth inhibition ([11]; at 50.0 µM): 52%
- growth inhibition ([11]; at 100.0 µM): 30%
- growth inhibition ([12]; at 1.2 µM): -2%
- growth inhibition ([12]; at 3.7 µM): 1%
- growth inhibition ([12]; at 11.0 µM): 3%
- growth inhibition ([12]; at 33.0 µM): 7%
- growth inhibition ([12]; at 100.0 µM): 30%
- growth inhibition ([13]; at 1.2 µM): 1%
- growth inhibition ([13]; at 3.7 µM): 1%
- growth inhibition ([13]; at 11.0 µM): 0%
- growth inhibition ([13]; at 33.0 µM): 4%
- growth inhibition ([13]; at 100.0 µM): 19%
- growth inhibition ([14]; at 1.2 µM): 4%
- growth inhibition ([14]; at 3.7 µM): 7%
- growth inhibition ([14]; at 11.0 µM): 8%
- growth inhibition ([14]; at 33.0 µM): 17%
- growth inhibition ([14]; at 100.0 µM): 36%
- growth inhibition [15, 17]: 2%
- growth inhibition [15, 18]: 34%
- growth inhibition ([15]; at 50.0 µM): 76% (active)
- growth inhibition ([16]; at 1.2 µM): 7%
- growth inhibition ([16]; at 3.7 µM): 9%
- growth inhibition ([16]; at 11.0 µM): 6%
- growth inhibition ([16]; at 33.0 µM): 27%
- growth inhibition ([16]; at 100.0 µM): 49%
